Results taken from PubChem BioAssay AID1159580 (chemical genetic matrix, 2015).
Several values for one entry are separate records, joined by “and”; a condition that tells them apart may be missing. Equal entries are not always repeated. About 2,000 (36%) of roughly 5,500 compounds were called active. About 18% were inconclusive and are not listed. Cut-off read from the data, not from the text of the source: active = normalized growth mostly below about 0.91 (no sharp cut-off); inconclusive = no clear call, values can overlap the other calls; inactive = mostly above about 0.92. Some of the results follow.

Experiment: chemical genetic growth profiling, strain panel (AID 1159580);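 note: tested at 20 µM; growth read once vehicle control cultures reached saturation at 30 °C; 1 = growth at the plate median or of vehicle wells; lower values mean less growth of the strain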
Conditions: S. cerevisiae deletion strains, growth OD

Measured: normalized growth

OC(CCN1CCCCC1)(c1ccccc1)c1ccccc1
inactive: locus YAL021C, strain ccr4, hits give low values 1.01 | locus YAL026C, strain drs2, hits give low values 0.985 | locus YAL030W, strain snc1, hits give low values 0.99 | locus YBL061C, strain skt5, hits give low values 0.986 | locus YBR009C, strain hhf1, hits give low values 0.939 | locus YBR021W, strain FUR4, hits give low values 1.02 | locus YBR023C, strain chs3, hits give low values 0.99 | locus YBR171W, strain sec66, hits give low values 0.987 | locus YBR229C, strain ROT2, hits give low values 1 | locus YBR231C, strain swc5, hits give low values 1.01 | locus YBR279W, strain paf1, hits give low values 0.995 | locus YCL011C, strain gbp2, hits give low values 0.969 | locus YCL016C, strain dcc1, hits give low values 0.975 | locus YCL029C, strain bik1, hits give low values 1.01 | locus YCL061C, strain MRC1, hits give low values 1 | locus YCL069W, strain vba3, hits give low values 0.977 | locus YCR088W, strain abp1, hits give low values 0.983 | locus YDL005C, strain med2, hits give low values 1.01 | locus YDL035C, strain GPR1, hits give low values 1.04 | locus YDL040C, strain nat1, hits give low values 0.992 | locus YDL074C, strain BRE1, hits give low values 1.03 | locus YDL101C, strain DUN1, hits give low values 1.01 | locus YDL134C, strain PPH21, hits give low values 1.03 | locus YDL185W, strain tfp1, hits give low values 1.01 | locus YDL192W, strain arf1, hits give low values 1.02 | locus YDR001C, strain nth1, hits give low values 0.989 | locus YDR069C, strain doa4, hits give low values 0.997 | locus YDR101C, strain arx1, hits give low values 0.993 | locus YDR137W, strain rgp1, hits give low values 1.01 | locus YDR159W, strain sac3, hits give low values 1.01 | locus YDR162C, strain NBP2, hits give low values 1.01 | locus YDR195W, strain ref2 1.02 | locus YDR297W, strain sur2, hits give low values 0.984 | locus YDR318W, strain mcm21, hits give low values 1.01 | locus YDR334W, strain swr1, hits give low values 0.99 | locus YDR335W, strain msn5, hits give low values 0.986 | locus YDR388W, hits give low values 1.01 | locus YDR392W, strain spt3, hits give low values 0.886 | locus YDR502C, strain sam2, hits give low values 1 | locus YEL003W, strain gim4, hits give low values 0.98 | locus YEL037C, strain rad23, hits give low values 0.985 | locus YEL061C, strain CIN8 (second series), hits give low values 0.977 | locus YEL061C, strain CIN8, hits give low values 1.01 | locus YER015W, strain faa2, hits give low values 0.994 | locus YER016W, strain bim1, hits give low values 0.997 | locus YER110C, hits give low values 1.01 | locus YER111C, strain swi4, hits give low values 0.983 | locus YER155C, strain BEM2 (second series), hits give low values 0.995 | locus YER155C, strain BEM2, hits give low values 1 | locus YER167W, strain BCK2, hits give low values 1.01 | locus YFR010W, strain ubp6, hits give low values 0.987 | locus YGL078C, strain dbp3, hits give low values 1 | locus YGL086W, strain mad1, hits give low values 1 | locus YGL167C, strain pmr1, hits give low values 0.984 | locus YGL173C, strain kem1, hits give low values 0.986 | locus YGL227W, strain vid30, hits give low values 0.989 | locus YGL240W, strain doc1, hits give low values 1.02 | locus YGL248W, strain PDE1, hits give low values 1.01 | locus YGL253W, strain hxk2, hits give low values 1.02 | locus YGR078C, strain PAC10, hits give low values 1.01 | locus YGR135W, strain pre9, hits give low values 1.01 | locus YGR252W, strain gcn5, hits give low values 1.01 | locus YHR013C, strain ard1, hits give low values 1.01 | locus YHR027C, strain rpn1, hits give low values 0.99 | locus YHR030C, strain SLT2, hits give low values 1.01 and 1.03 | locus YHR079C, strain IRE1 (second series), hits give low values 1.01 | locus YHR079C, strain IRE1, hits give low values 1.03 | locus YHR094C, strain hxt1, hits give low values 1.01 | locus YHR129C, strain ARP1, hits give low values 1 | locus YHR142W, strain chs7, hits give low values 0.946 | locus YHR200W, strain rpn10, hits give low values 1.01 | locus YIL066C, strain RNR3, hits give low values 1.01 | locus YIL073C, strain SPO22, hits give low values 1.09 | locus YIL125W, strain kgd1, hits give low values 1.01 | locus YIR030C, strain dcg1, hits give low values 1.01 | locus YJL092W, strain hpr5, hits give low values 0.988 | locus YJL095W, strain BCK1 (second series), hits give low values 0.982 | locus YJL095W, strain BCK1, hits give low values 0.996 and 1.05 | locus YJL115W, strain asf1, hits give low values 0.982 | locus YJL129C, strain trk1, hits give low values 0.987 | locus YJL134W, strain LCB3, hits give low values 1 | locus YJL154C, strain vps35, hits give low values 0.984 | locus YJL164C, strain tpk1, hits give low values 0.967 | locus YJL166W, strain qcr8, hits give low values 1 | locus YJL168C, strain set2, hits give low values 1.01 | locus YJL187C, strain SWE1 (second series), hits give low values 1.01 | locus YJL187C, strain SWE1, hits give low values 0.996 | locus YJR043C, strain POL32, hits give low values 1.04 | locus YJR066W, strain TOR1, hits give low values 0.938
